PubChem BioAssay (NCI)
Compounds without any hit were thinned out: in the full panel of roughly 83,000, 20% have a hit.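 For each line, cells grew in 96-well plates with the test compound present at a single concentration for 48 hours.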 Unmarked numbers belong to inactive results. The source made the active and inactive calls. The calls were made as follows: active = growth percent below 10; inactive = the rest.

Experiments:
Test in all cases: NCI-60 one-dose screen, 48 h (100 = growth as untreated, 0 = no growth, -100 = all killed)
Settings in all cases: 10 µM unless noted
DU-145 prostate = test system: DU-145 prostate
K-562 leukemia = test system: K-562 leukemia
MALME-3M melanoma = test system: MALME-3M melanoma
MDA-MB-231 breast = test system: MDA-MB-231 breast
RXF 393 renal = test system: RXF 393 renal
SF-268 CNS = test system: SF-268 CNS
SF-295 CNS = test system: SF-295 CNS
SF-539 CNS = test system: SF-539 CNS
UACC-257 melanoma = test system: UACC-257 melanoma
M14 melanoma = test system: M14 melanoma

Compound	growth (DU-145 prostate)	growth (K-562 leukemia)	growth (MALME-3M melanoma)	growth (MDA-MB-231 breast)	growth (RXF 393 renal)	growth (SF-268 CNS)	growth (SF-295 CNS)	growth (SF-539 CNS)	growth (UACC-257 melanoma)	growth (M14 melanoma)
COc1ccc(-c2ccc(SCC(=O)NCCc3ccc(S(N)(=O)=O)cc3)nn2)cc1	96.1%	54.1%	89.3%	92.6%	80.2%	103%	84.9%	88.7%	55.3%	99.7%
NS(=O)(=O)c1ccc(N=Nc2c(O)n(CC(=O)Nc3ccccc3Cl)c3ccccc23)cc1	28.8%	16.2%	16%	15.4%	24.4%	77.4%	15.1%	-10% (active)	53.2%	23.8%
Cc1ccc(S(=O)(=O)c2nc(S(=O)(=O)c3ccc(C)cc3)c(N3CCN(C)CC3)s2)cc1	52.6%	15.7%	73.5%	84.4%	30.3%	78.7%	102%	57.5%	85.8%	74%
O=C(c1ccccc1)C(c1c[nH]c2ccccc12)c1c[nH]c2ccccc12	71.7%	10.3%	72.8%	57.5%	46.8%	60.3%	85.4%	85.4%	76.8%	61.1%
O=c1onc(-c2cc3ccccc3nc2Cl)n1-c1cccc2ccccc12	80.7%	17.6%	55.3%	29.7%	43.5%	73.8%	15.5%	52.6%	70.7%	38.3%
CCCCSc1nc(NCCc2c[nH]c3ccccc23)c(C#N)c(-c2ccc(OC)cc2)n1	68.4%	22.4%	93.4%	36.9%	-2.63% (active)	56%	43.4%	54.4%	94.8%	70.1%
C#C[C@]1(O)CC[C@H]2[C@@H]3CC=C4c5sc(-c6ccc([N+](=O)[O-])cc6)nc5CC[C@]4(C)[C@H]3CC[C@@]21C	6.96% (active)	5.27% (active)	-28.9% (active)	-23.5% (active)	-21.7% (active)	44.5%	-41.3% (active)	-49% (active)	32.7%	-53.7% (active)
O=C1NC(=O)c2c1c1c3cc(Br)ccc3[nH]c1c1oc3ccc(F)cc3c21	-31.5% (active)	4.29% (active)	-31.1% (active)	-25.3% (active)	-47.7% (active)	-22.6% (active)	-64.3% (active)	-68.5% (active)	48.4%	20%
COc1cc(/C=C2\C(=N)N=C(SCc3nc4ccccc4[nH]3)NC2=O)ccc1O	108%	103%	91.1%	86.4%	113%	111%	101%	99.2%	105%	95.4%
COCOc1ccc2c(=O)c(C)c(C(=O)N[C@@H](Cc3ccccc3)C(O)C(=O)NCCc3ccc(OC)cc3)oc2c1 (stereo not given in full)	106%	84.1%	111%	99%	99.1%	120%	107%	109%	116%	118%
O=C(N=Nc1c(O)[nH]c2ccc(Cl)cc12)c1ccc2nc(-c3ccccc3)[nH]c2c1	10.9%	29.3%	8.71% (active)	-33.1% (active)	59.1%	21.8%	63.6%	34%	109%	68.6%
O=C1NC(=O)/C(=C/c2ccccc2OCc2cc3ccccc3nc2Cl)S1	90.5%	84.6%	82.8%	64.2%	72.8%	58.7%	72%	70.8%	89.4%	120%
CN(C)c1nc(NCCNS(=O)(=O)c2ccc(C3=Nc4c(N)nc(N)nc4NC(c4ccc(C(F)(F)F)cc4)C3)cc2)nc(Nc2ccc(F)cc2)n1 (stereo not given)	26.9%	1.59% (active)	-36.8% (active)	-37.4% (active)	-11.9% (active)	28%	20.8%	-65.4% (active)	43%	7.55% (active)
S=C(NCCc1ccccc1)Nc1ccc(OCc2nc3ccccc3[nH]2)cc1	110%	101%	102%	109%	122%	100%	104%	102%	99.1%	95.9%
C#CCOc1ccc(/C=N/Nc2nc(-c3cc4cc(OC)ccc4oc3=O)cs2)cc1OC	31.5%	34.7%	2.64% (active)	44%	-88.8% (active)	57.2%	41.2%	28.2%	54.7%	42.2%
CC(=O)OC[C@@]1(C)C2CC[C@]3(C)C(CC=C4C5CC(C)(C)CC[C@]5(C(=O)Nc5ccc(F)cc5)CC[C@]43C)[C@@]2(C)C[C@@H](OC(C)=O)[C@@H]1OC(C)=O (stereo not given in full)	47.4%	22.4%	58.2%	65.5%	87.4%	57.4%	23.4%	40.2%	26.8%	48.1%
Cc1cc2c(cc1Cl)C(=O)/C(=C/c1ccccc1)O2	-94.3% (active)	9.17% (active)	-46.8% (active)	-36.5% (active)	-33.9% (active)	64%	24.9%	-98.5% (active)	36.1%	30.9%
Brc1ccc(-c2n(Cc3ccc4ccccc4c3)c(-c3ccccc3)c(-c3ccccc3)[n+]2Cc2ccc3ccccc3c2)cc1	-100% (active)	4.96% (active)	-91% (active)	-89.5% (active)	-69.6% (active)	-72.1% (active)	-86.3% (active)	-100% (active)	-89.6% (active)	-90.8% (active)
Cc1ccc(NCC(=O)Cn2cc(COc3ccc(C=Nc4cnc5ccccc5c4)cc3)nn2)cc1	119%	102%	102%	107%	125%	123%	107%	104%	105%	105%
COc1ccc2[nH]c(=O)c(CSc3nccc(-c4ccc(OC)c(OC)c4)n3)cc2c1	37.4%	11.4%	-2.09% (active)	6.47% (active)	-13.7% (active)	28%	-30.4% (active)	24.7%	38.9%	47.8%
COc1ccc(/C=C/c2nc3ccccc3n3c(-c4ccc(Cl)cc4)nnc23)cc1	98.5%	72.4%	104%	91.7%	100%	79.4%	123%	90.8%	102%	102%
